Results: PubChem BioAssay
Unmarked numbers belong to inactive results.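 How the source made its calls: active means compounds killing one labelled cell type while sparing the other, by normalised counts and ratio limits, not self-fluorescent; inactive means the rest.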

Assay: differential killing of epithelial or mesenchymal cells, primary screen, imaging, PC-3E GFP, TEM4-18 mCherry, co-culture (AID 1345086);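 further: normalised mesenchymal count divided by normalised epithelial count so high means epithelial killing; cells exposed to compound for 72 h before imaging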
Settings: imaging cell counts, at 1 µM, actives lie on both sides, counts scaled to control wells, 1 = unselective

First: Cc1cc(O)c2c(c1)Cc1cccc(O)c1C2=O
Second: O=c1c(O)cccc2cc(O)c(O)c(O)c12
The red/green cell ratio (normalised) of the first is higher: 0.94 for the first, 0.92 for the second.

First: C#C[C@]1(O)CC[C@@H]2C3[C@H](C)CC4=C(CCC(=O)C4)[C@H]3CC[C@@]21C (stereo partly drawn)
Second: CC#C[C@]1(O)CCC2C3CCC4=CC(=O)CCC4=C3[C@@H](c3ccc(N(C)C)cc3)C[C@@]21C (stereo partly drawn)
The red/green cell ratio (normalised) of the first is higher: 1.13 for the first, 1 for the second.

Compared with C=CC(C)(C)c1[nH]c2ccccc2c1C1=C(OC)C(=O)C(c2c(C(C)(C)C=C)[nH]c3ccccc23)=C(OC)C1=O, COCC1O[C@@H](OC)[C@@H](OCc2ccccc2)[C@@H](OCc2ccccc2)C1O (stereo partly drawn) is lower in red/green cell ratio (normalised): 0.88 for the first, 0.86 for the second.

Going from COC(=O)C1O[C@H](OCc2ccccc2)[C@@H](OC(=O)c2ccccc2)[C@@H](OC(=O)c2ccccc2)C1O (stereo partly drawn) to O=C1CC(c2ccc(O)cc2)Oc2ccccc21 (stereo not drawn), the red/green cell ratio (normalised) rises from 1.02 to 1.07.

Going from Cc1c(F)c(F)cc2c(=O)n(N)c(=O)n(C3CC3)c12 to CC(CC(=O)N1CCOC1=O)N1C(=S)SC[C@H]1c1ccccc1 (stereo partly drawn), the red/green cell ratio (normalised) falls from 0.9 to 0.8.

Compared with CO[C@H]1C[C@H](O[C@H]2[C@H](C)[C@@H](O[C@@H]3O[C@H](C)C[C@H](N(C)C)[C@H]3O)[C@@H](C)C[C@]3(CO3)C(=O)[C@H](C)[C@@H](O)[C@@H](C)[C@@H](C)OC(=O)[C@@H]2C)O[C@@H](C)[C@@H]1O, C/C(=C\CO)CC[C@H](C)CCC[C@H](C)CCCC(C)C is higher in red/green cell ratio (normalised): 0.92 for the first, 1.12 for the second.

In the case of O=C(Nc1ccc(Cl)cc1)Nc1ccc(CO)cc1, the red/green cell ratio (normalised) is reported as 0.86.
